Compound activity as filed in PubChem BioAssay.
Rows were chosen to be rich in hits. Some 19% of all compounds tested hit in one or more screens of this group.
HT1080 IDH1KD tx = kills HT-1080 cells with IDH1 knockdown; HT-1080 IDH1 knockdown viability, ATP luminescence, 48 h; Potency, µM (top dose mostly 46.1 µM), usual class: cytotoxic; actives 2% (n = 360,000)
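% activity derives from luminescence (CellTiter-Glo), normalised to DMSO and no-cell wells. HT-1080-IDH1KD cells, 750/well, had 48 h compound exposure at 37 °C.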
IL1B secr inh = inhibitors of inflammasome signaling (IL-1 beta secretion). THP-1 LPS/ATP IL-1B secretion, AlphaLISA, 16 h; stronger effect = lower value. activity change, % at 57.5 µM. actives 4.7% (n = 360,000); in the data active = activity change below about -50%; inconclusive = mostly about -30% to -49%
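Secreted IL-1B measured by AlphaLISA bead assay after 16 h compound exposure of THP-1 cells; compounds (final up to 57.5 uM) added 1 h before LPS (250 ng/mL) and ATP (1.25 mM) stimulation; lower signal means less secretion.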
TDP1 cell CPT = DT40-hTDP1 cell growth loss with CPT; AID 686979; actives 12% (n = 420,000); Potency, µM (top dose mostly 46.2 µM), usual class: inhibitors; chicken DT40 Tdp1-/-;hTDP1 cells + 20 nM CPT, ATP luminescence, 48 h; also: nearly all actives have a fitted effect of over 55% in size
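Chicken DT40 Tdp1-/- cells complemented with human TDP1, 400 cells/well, exposed to compounds plus 20 nM camptothecin for at least 48 h at 37 C; viability read as ATP content by CellTiter-Glo luminescence.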
DT40 TDP1 no CPT = qHTS for Inhibitors of human tyrosyl-DNA phosphodiesterase 1 (TDP1): qHTS in cells in absence of CPT; DT40 Tdp1-/- hTDP1 cells, no CPT, ATP luminescence, 48 h; Potency, µM (series often up to 46.2 µM), most hits filed as inhibitors; AID 686978, 2013; actives 15% (n = 420,000); also: nearly all actives have a fitted effect of over 55% in size
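Growth kinetics read by CellTiter-Glo luminescence after ≥48 hr at 37 °C. Cells: DT40 Tdp1-/- stably carrying human TDP1, 400 per well, compound exposure in the absence of CPT (DMSO vehicle).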
HT1080NT lethal = kills 2HG-producing HT-1080-NT fibrosarcoma cells | actives 1.6% (n = 360,000) | AID 686970 | Potency, µM (top dose mostly 46.1 µM), hits mostly cytotoxic | HT-1080-NT fibrosarcoma viability, CellTiter-Glo ATP luminescence, 48 h;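 also: NT is the 2HG producing partner of a matched IDH1 knockdown line; nearly all actives have a fitted effect of over 55% in size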
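Viability by CellTiter-Glo luminescence after 48 h compound exposure at 37C of HT-1080-NT cells (750/well, RPMI, 5% FBS). % activity scaled between DMSO wells and medium-only wells, then curve-fitted and categorized by curve class.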
Numbers stand for hits. Unless noted, calls follow the shape of the dose curve; as a rule, active = well fitted curve in the direction sought with a large enough effect; inconclusive = small, poorly fitted or top-dose-only effect, or another doubt; inactive = no such curve, though single readings can be large; an effect the other way counts as inactive or inconclusive.

`Cc1ccc2nc(Nc3ccccc3)c(C=O)c(=O)n2c1` gave HT1080 IDH1KD tx inactive, IL1B secr inh inactive, TDP1 cell CPT inactive, DT40 TDP1 no CPT inactive and HT1080NT lethal inactive.
O=C1CC(N2CCN(Cc3ccc4c(c3)OCO4)CC2)C(=O)N1c1cccc(Cl)c1 (configuration not stated) was read as HT1080 IDH1KD tx inactive, IL1B secr inh inactive, TDP1 cell CPT inactive, DT40 TDP1 no CPT inactive and HT1080NT lethal inactive.
Screening O=C(NCCCN1CCOCC1)c1cccc(S(=O)(=O)N2CCOCC2)c1 returned HT1080 IDH1KD tx inactive, IL1B secr inh inactive, TDP1 cell CPT inactive, DT40 TDP1 no CPT inactive and HT1080NT lethal inactive.
O=c1c(-c2ccc(Br)cc2)[n+]([O-])c2ccccc2n1OCc1ccccn1 was read as HT1080 IDH1KD tx inactive, IL1B secr inh inactive, TDP1 cell CPT inconclusive, DT40 TDP1 no CPT inconclusive and HT1080NT lethal inactive.
For Cc1noc2ncnc(N3CCN(c4cccc(C(F)(F)F)c4)CC3)c12 the results were TDP1 cell CPT 12µM and DT40 TDP1 no CPT 8.2µM.
Cc1ccc(C)c2[nH]c(=O)c(C(c3nnnn3C(C)(C)C)N3CC=C(c4ccc(F)cc4)CC3)cc12 (configuration not stated) was read as HT1080 IDH1KD tx inactive, IL1B secr inh inactive, TDP1 cell CPT inconclusive, DT40 TDP1 no CPT 16µM and HT1080NT lethal inactive.
Screening O=c1c(-c2ccco2)[n+]([O-])c2ccccc2n1OCc1ccccc1 returned HT1080 IDH1KD tx inactive, IL1B secr inh inactive, TDP1 cell CPT 12µM, DT40 TDP1 no CPT 12µM and HT1080NT lethal inactive.
For Cc1ccc(S(=O)(=O)c2nnn3c2nc(N2CCOCC2)c2ccccc23)cc1C the results were HT1080 IDH1KD tx inactive, IL1B secr inh -66, TDP1 cell CPT inactive, DT40 TDP1 no CPT inactive and HT1080NT lethal inactive.
CC(C)(C)C(=O)NCCCC(=O)O was read as TDP1 cell CPT inactive and DT40 TDP1 no CPT inactive.
`Cc1nc(SCC(=O)CC(=O)OC(C)C)c(C#N)c(C)c1C` gave HT1080 IDH1KD tx inactive, IL1B secr inh inactive, TDP1 cell CPT 20.6µM, DT40 TDP1 no CPT inconclusive and HT1080NT lethal inactive.
`CN1CCc2cc3c(c4c2C1CC41CCC(=NO)CC1)OCO3` (configuration not stated) gave HT1080 IDH1KD tx inactive, IL1B secr inh inactive, TDP1 cell CPT inactive, DT40 TDP1 no CPT inactive and HT1080NT lethal inactive.
`Brc1ccc(NC2=Nc3ccccc3CC2)cc1` gave HT1080 IDH1KD tx inactive, IL1B secr inh inactive, TDP1 cell CPT inconclusive, DT40 TDP1 no CPT 16µM and HT1080NT lethal inactive.
Screening N#Cc1ccc(N)cc1OCCCN1CCCCC1 returned HT1080 IDH1KD tx inactive, IL1B secr inh inactive, TDP1 cell CPT inactive, DT40 TDP1 no CPT inactive and HT1080NT lethal inactive.
Cc1ccccc1Nc1c([N+](=O)[O-])cncc1[N+](=O)[O-] was read as HT1080 IDH1KD tx inactive, IL1B secr inh inactive, TDP1 cell CPT inconclusive, DT40 TDP1 no CPT 15µM and HT1080NT lethal inactive.
`O=C(CC1Nc2cccc3cccc(c23)NC1=O)Nc1ccccc1` (configuration not stated) gave HT1080 IDH1KD tx inactive, IL1B secr inh -63, TDP1 cell CPT inconclusive, DT40 TDP1 no CPT 26µM and HT1080NT lethal inactive.
For CCC(=O)Nc1nc2ccccc2n1Cc1ccccc1 the results were HT1080 IDH1KD tx inconclusive, IL1B secr inh inactive, TDP1 cell CPT 15µM, DT40 TDP1 no CPT 16µM and HT1080NT lethal inconclusive.
`COc1ccc(S(=O)(=O)N2CCC(C(=O)N[C@H](C(=O)N3CCCCCC3)C(C)C)CC2)cc1` gave HT1080 IDH1KD tx inactive, IL1B secr inh inactive, TDP1 cell CPT inconclusive, DT40 TDP1 no CPT inactive and HT1080NT lethal inactive.
`O=C(NCCS(=O)(=O)N1CCN(c2cccc(Cl)c2)CC1)c1ccco1` gave HT1080 IDH1KD tx inactive, IL1B secr inh inactive, TDP1 cell CPT inactive, DT40 TDP1 no CPT inconclusive and HT1080NT lethal inactive.
Screening CC(C)(C)NC(=O)C(c1ccc(-c2ccccc2)cc1)n1c(=O)c(-c2cc3ccccc3[nH]2)nc2ccccc21 (configuration not stated) returned HT1080 IDH1KD tx inactive, IL1B secr inh inactive, TDP1 cell CPT inconclusive, DT40 TDP1 no CPT 14.6µM and HT1080NT lethal inactive.
CN(C)CCC1(C2=CCCC2)CC/C(=C/c2ccc(Cl)cc2)C1=O (configuration not stated) was read as HT1080 IDH1KD tx inconclusive, IL1B secr inh -111.4, TDP1 cell CPT 7.31µM, DT40 TDP1 no CPT 8.2µM and HT1080NT lethal inconclusive.
Screening Cc1ccc(NC(=O)COCC(=O)Nc2ccc(C)cc2)cc1 returned HT1080 IDH1KD tx inactive, IL1B secr inh inactive, TDP1 cell CPT inactive, DT40 TDP1 no CPT inactive and HT1080NT lethal inactive.
`Cc1cccc(-c2noc(-c3cccnc3NCc3ccccc3Cl)n2)c1` gave TDP1 cell CPT inactive and DT40 TDP1 no CPT inactive.
For CCOc1ccccc1CNC(=O)C1CCN(C(=O)N2CC(CC)Oc3ccc(C)cc32)CC1 (configuration not stated) the results were TDP1 cell CPT 13µM and DT40 TDP1 no CPT 18µM.
Screening COc1ccccc1/C=C/C(=O)NNC(=O)c1cccs1 returned HT1080 IDH1KD tx inactive, IL1B secr inh inactive, TDP1 cell CPT inactive, DT40 TDP1 no CPT inactive and HT1080NT lethal inactive.
For COc1ccc(C(C(=O)NC2CCCCC2)N(C(=O)c2cccs2)c2ccc3c(c2)OCO3)cc1 (configuration not stated) the results were HT1080 IDH1KD tx inactive, IL1B secr inh inactive, TDP1 cell CPT inconclusive, DT40 TDP1 no CPT inconclusive and HT1080NT lethal inactive.
`O=C(CSc1nnc(-c2ccco2)n1Cc1ccccc1)c1ccccc1` gave HT1080 IDH1KD tx inactive, IL1B secr inh inactive, TDP1 cell CPT inconclusive, DT40 TDP1 no CPT inconclusive and HT1080NT lethal inactive.
For CNc1ccc(C=C2C=Cc3ccccc32)cc1 the results were HT1080 IDH1KD tx inactive, IL1B secr inh -73, TDP1 cell CPT inactive, DT40 TDP1 no CPT inactive and HT1080NT lethal inactive.
Cc1ccc(NC(=O)CCC(=O)NNC(=S)Nc2ccc(F)cc2)c(C)c1 was read as HT1080 IDH1KD tx inactive, IL1B secr inh inactive, TDP1 cell CPT inactive, DT40 TDP1 no CPT inactive and HT1080NT lethal inactive.
`CCn1c(COc2ccccc2C)nnc1SCC(=O)OC` gave HT1080 IDH1KD tx inactive, IL1B secr inh inactive, TDP1 cell CPT inactive, DT40 TDP1 no CPT inactive and HT1080NT lethal inactive.
